The values below come from PubChem BioAssay (Tox21).

Unmarked numbers belong to inactive results. Results filed as inconclusive are left out. Calls of active or inactive are those of the source. Unless noted, calls come from the whole dose curve.

Assay [1] can be described thus: Nuclear factor erythroid 2-related factor 2/antioxidant responsive element (Nrf2/ARE) small molecule agonists: qHTS cell viability counter screen in human keratinocytes (AID 1919968; active = well fitted curve in the direction sought with a large enough effect in the repeat runs; an effect the other way counts as inactive or inconclusive; note: nearly all actives have a fitted effect of over 55% in size). In short, it runs like this:
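CellTiter-Fluor fluorescence, read 1 h after reagent, gave viability in the same wells as the ARE-luciferase assay. KeratinoSens cells (1,500/well) had 23 h compound exposure at 37 C/5% CO2 following 5 h plating.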

A short description of assay [2]: Nuclear factor erythroid 2-related factor 2/antioxidant responsive element (Nrf2/ARE) small molecule agonists: luciferase reporter gene qHTS assay in human keratinocytes (AID 1919969; note: nearly all actives have a fitted effect of over 35% in size; note: potency is the fitted concentration of half-maximal effect). (Reporter assays use an easily measured gene product as a stand-in for the process of interest.)
Assay [3] deals with Gonadotropin-releasing hormone receptor (Homo sapiens) (UniProt P30968). Briefly: Human gonadotropin-releasing hormone receptor (GnRHR) small molecule agonists, calcium flux assay in GnRHR-HEK293 cells (AID 1920063). Note: nearly all actives have a fitted effect of over 35% in size. In short, it runs like this: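 Agonist mode: compounds at 15 concentrations, in triplicate, went onto calcium dye-loaded GnRHR-HEK293 cells. Intracellular calcium was then followed as 480/540 nm fluorescence at 1 s intervals over 3 min.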

The target in assay [4] is KiSS-1 receptor (Homo sapiens) (UniProt Q969F8). Briefly: Human kisspeptin (KISS1R) small molecule agonists, calcium flux assay in KISS1R-HEK293 cells (AID 1920064; active = well fitted curve in the direction sought with a large enough effect in the repeat runs; an effect the other way counts as inactive or inconclusive). In short, it runs like this: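 Agonist mode: intracellular calcium rise tracked at 1 s intervals over 3 min (480/540 nm) immediately after compound addition to dye-loaded KISS1R-HEK293 stable cells. Each compound tested at 15 concentrations in triplicate.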
In general terms: Calcium flux is commonly read through the fluorescence of an indicator in the cells.

Assay [5] in a line: G protein-coupled receptor (GPCR) small molecule agonists, calcium flux assay: HEK293 wild type cell line counter screen (AID 1920065). In short, it runs like this: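 Calcium flux counter screen: compound added in agonist mode at 15 concentrations in triplicate to dye-loaded parental HEK293 cells. Fluorescence (480/540) read kinetically for 3 min; ATP served as positive control.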

The nature of assay [6]: p53 small molecule agonists, cell-based qHTS assay with human liver microsomes: qHTS cell viability counter screen (AID 1963579). Note: nearly all actives have a fitted effect of over 45% in size. In short, it runs like this:
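Tox21 library compounds, delivered from DMSO stocks, were tested on p53RE-bla cells together with 0.5 mg/mL human liver microsomes and 0.5 mg/mL NADPH (final) over 16 h at 37 C; CellTiter-Glo luminescence served as the cytotoxicity measure.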
For orientation: qHTS replaces the single test concentration by a dilution series.

Assay [7] is described as follows: p53 small molecule agonists, cell-based qHTS assay with rat liver microsomes: qHTS cell viability counter screen (AID 1963580). Note: nearly all actives have a fitted effect of over 45% in size. In short, it runs like this:
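Rat liver microsome (0.5 mg/mL final) and NADPH (0.5 mg/mL final) co-incubation with compounds for 16 h at 37 C on HCT-116 p53RE-bla cells; cytotoxicity taken from intracellular ATP luminescence.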

A short description of assay [8]: p53 small molecule agonists, cell-based qHTS assay: qHTS cell viability counter screen (AID 1963581). Note: nearly all actives have a fitted effect of over 45% in size. In short, it runs like this:
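Counter screen read by CellTiter-Glo luminescence (ATP content, 30 min at room temperature), run in the same wells as the beta-lactamase reporter read. HCT-116 p53RE-bla cells saw compounds for 16 h at 37 C.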

The target of assay [9] is 5-hydroxytryptamine receptor 2A (Homo sapiens) (UniProt P28223). Nature of the assay: 5-hydroxytryptamine receptor 2A (HTR2A) small molecule agonists, cell-based qHTS assay (AID 1963587). Note: nearly all actives have a fitted effect of over 30% in size. In short, it runs like this: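 Kinetic calcium-flux fluorescence (2 min, 1 sec intervals) after compound addition in agonist mode. HTR2A-CHO cells were cultured 18 h, then dye-loaded 1 h at 37 C.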

Assay [10] concerns the target Muscarinic acetylcholine receptor M1 (Homo sapiens) (UniProt P11229). Nature of the assay: Cholinergic receptor muscarinic 1 (CHRM1) small molecule antagonists, cell-based qHTS assay (AID 1963588). Note: nearly all actives have a fitted effect of over 40% in size. Note: potency is the fitted concentration of half-maximal effect. In short, it runs like this: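 Compounds were tested at 15 concentrations in three independent runs. Dye-loaded CHRM1-CHO cells were exposed 5 min at room temperature before stimulation by acetylcholine added at 50nM. Intracellular calcium was read kinetically on FDSS for 3 min.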

For assay [11] the target is unchanged. Briefly: Cholinergic receptor muscarinic 1 (CHRM1) small molecule agonists, cell-based qHTS assay (AID 1963589). Note: nearly all actives have a fitted effect of over 35% in size. In short, it runs like this: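 Agonist-mode calcium-flux screen: compounds at 15 concentrations, three independent runs, were pin-transferred onto dye-loaded human CHRM1-CHO cells. Fluorescence was then recorded kinetically every second over minutes.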

Assay [12] is described as follows: cAMP Responsive Elements (CRE) small molecule agonists, cell-based qHTS assay (AID 1963590). In short, it runs like this:
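Agonist mode: compound added to CRE-bla HEK 293T cells (2,000/well, 18 h after plating) for 3 h at 37 C/5% CO2. Reporter activity detected via FRET beta-lactamase substrate, 2 h room-temperature loading.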

A short description of assay [13]: cAMP Responsive Elements (CRE) small molecule antagonists, cell-based qHTS assay (AID 1963591; active = well fitted inhibition curve with a large enough effect in the signal ratio in the repeat runs, not every such curve was filed as active; the % refers to the signal ratio). In short, it runs like this:
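Antagonist mode: compounds are added alongside the adenylyl cyclase activator NKH477 (0.25 uM final) to CRE-bla HEK293T cells for 3 h. LiveBLAzer FRET substrate, 2 h at room temperature, reports bla expression.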

Assay [14] addresses D(2) dopamine receptor (Homo sapiens) (UniProt P14416). Nature of the assay: Dopamine D2 receptor (DRD2) small molecule agonists, cell-based qHTS assay (AID 1963594). Note: nearly all actives have a fitted effect of over 35% in size. In short, it runs like this: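 cAMP accumulation in DRD2-HEK293 cells measured by HTRF after 1 h detection; compounds added 10 min before NKH477 (200nM […]) forskolin-analogue stimulation, 30 min at room temperature, with Ro20-1724 present at 0.1 mM final.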

For assay [15] the target is unchanged. Nature of the assay: Dopamine D2 receptor (DRD2) small molecule antagonists, cell-based qHTS assay (AID 1963595; active = well fitted inhibition curve with a large enough effect in the signal ratio in the repeat runs, with a control signal flat; the % refers to the signal ratio). In short, it runs like this:
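HEK293 cells stably expressing DRD2 were preincubated with 0.1 mM Ro20-1724, then with compound for 10 min at room temperature. Cells were stimulated with 200 nM NKH477 plus 12 nM quinpirole for 30 min, and cAMP was read by HTRF.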

The target of assay [16] is 5-hydroxytryptamine receptor 2A (Homo sapiens) (UniProt P28223). Briefly: 5-hydroxytryptamine receptor 2A (HTR2A) small molecule antagonists, cell-based qHTS assay (AID 1963586). Note: nearly all actives have a fitted effect of over 45% in size. In short, it runs like this:
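CHO cells stably expressing human HTR2A were plated for 18 h at 37 C, then loaded with calcium dye for 1 h. Compounds were preincubated 5 min at room temperature before DOI (4 nM solution) was added. Kinetic fluorescence was read for 3 min.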

In assay [17] the target is Beta-2 adrenergic receptor (Homo sapiens) (UniProt P07550). Nature of the assay: Adrenergic beta2 receptor (ADRB2) small molecule antagonists, cell-based qHTS assay (AID 1963592). Note: series mostly up to about 92 µM; nearly all actives have a fitted effect of over 50% in size. In short, it runs like this:
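Assay format: CHO-ADRB2 cells, 18-20hr seeding at 37C/5% CO2, then compound plus 1nM isoproterenol agonist mix for 0.5hr RT. Homogeneous time-resolved fluorescence cAMP detection after 1hr, expressed as 665/615 nm ratio.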

The target is the same in assay [18]. Briefly: Adrenergic beta2 receptor (ADRB2) small molecule agonists, cell-based qHTS assay (AID 1963593).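 Note: CHO cells stably overexpressing human ADRB2.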 In short, it runs like this:
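CHO cells stably over-expressing ADRB2 were plated overnight at 37C, then dosed with compounds plus a stimulation mix containing 100uM IBMX and 25uM Ro-20-1724 for 0.5hr at room temperature. cAMP was measured by HTRF competition, 1hr.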

Chain of Muscarinic acetylcholine receptor M1 (Homo sapiens) (P11229 whole entry, looked up): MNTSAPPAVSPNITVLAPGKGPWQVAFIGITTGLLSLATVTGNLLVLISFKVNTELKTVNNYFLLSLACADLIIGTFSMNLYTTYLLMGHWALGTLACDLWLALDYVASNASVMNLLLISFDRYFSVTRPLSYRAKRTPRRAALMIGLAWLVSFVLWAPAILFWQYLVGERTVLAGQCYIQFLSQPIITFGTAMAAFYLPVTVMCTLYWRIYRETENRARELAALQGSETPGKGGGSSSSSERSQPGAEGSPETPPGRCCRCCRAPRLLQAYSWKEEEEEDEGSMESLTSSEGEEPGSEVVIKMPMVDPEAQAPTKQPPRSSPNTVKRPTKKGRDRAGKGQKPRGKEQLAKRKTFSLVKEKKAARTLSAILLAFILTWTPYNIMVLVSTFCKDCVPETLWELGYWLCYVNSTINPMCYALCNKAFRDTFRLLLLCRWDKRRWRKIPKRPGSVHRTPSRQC
Chain of Beta-2 adrenergic receptor (Homo sapiens) (P07550 whole entry, looked up): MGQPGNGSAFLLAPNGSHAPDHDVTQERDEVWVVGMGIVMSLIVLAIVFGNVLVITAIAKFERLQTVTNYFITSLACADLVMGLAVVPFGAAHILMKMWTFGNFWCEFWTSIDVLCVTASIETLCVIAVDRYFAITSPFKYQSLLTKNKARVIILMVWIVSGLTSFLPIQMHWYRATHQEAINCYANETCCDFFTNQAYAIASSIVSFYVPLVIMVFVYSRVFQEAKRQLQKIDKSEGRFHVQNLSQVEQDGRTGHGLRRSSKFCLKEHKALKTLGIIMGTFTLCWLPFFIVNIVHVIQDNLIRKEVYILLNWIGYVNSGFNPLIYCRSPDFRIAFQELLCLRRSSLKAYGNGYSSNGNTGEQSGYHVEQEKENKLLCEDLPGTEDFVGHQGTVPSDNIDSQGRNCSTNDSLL
Chain of D(2) dopamine receptor (Homo sapiens) (P14416 whole entry, looked up): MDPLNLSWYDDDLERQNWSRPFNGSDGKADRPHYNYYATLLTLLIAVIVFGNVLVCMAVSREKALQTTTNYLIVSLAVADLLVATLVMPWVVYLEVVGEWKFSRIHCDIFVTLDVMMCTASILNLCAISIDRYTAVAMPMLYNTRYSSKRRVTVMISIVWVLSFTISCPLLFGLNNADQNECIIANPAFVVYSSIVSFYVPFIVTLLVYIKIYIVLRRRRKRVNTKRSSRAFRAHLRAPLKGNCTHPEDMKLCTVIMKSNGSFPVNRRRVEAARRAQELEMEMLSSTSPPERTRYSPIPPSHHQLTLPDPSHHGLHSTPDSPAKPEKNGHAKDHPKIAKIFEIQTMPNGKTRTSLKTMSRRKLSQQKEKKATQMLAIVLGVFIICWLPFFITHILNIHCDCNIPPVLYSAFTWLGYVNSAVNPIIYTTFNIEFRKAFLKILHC
Chain of Gonadotropin-releasing hormone receptor (Homo sapiens) (P30968 whole entry, looked up): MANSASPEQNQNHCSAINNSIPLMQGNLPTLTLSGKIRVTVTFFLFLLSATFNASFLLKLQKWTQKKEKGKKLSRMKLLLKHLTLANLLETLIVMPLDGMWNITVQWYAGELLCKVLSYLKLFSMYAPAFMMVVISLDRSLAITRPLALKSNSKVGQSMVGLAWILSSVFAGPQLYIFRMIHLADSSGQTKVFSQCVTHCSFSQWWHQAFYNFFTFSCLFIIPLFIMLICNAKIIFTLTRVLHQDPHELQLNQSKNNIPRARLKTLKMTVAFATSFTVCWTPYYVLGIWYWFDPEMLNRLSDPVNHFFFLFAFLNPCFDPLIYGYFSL
Chain of KiSS-1 receptor (Homo sapiens) (Q969F8 whole entry, looked up): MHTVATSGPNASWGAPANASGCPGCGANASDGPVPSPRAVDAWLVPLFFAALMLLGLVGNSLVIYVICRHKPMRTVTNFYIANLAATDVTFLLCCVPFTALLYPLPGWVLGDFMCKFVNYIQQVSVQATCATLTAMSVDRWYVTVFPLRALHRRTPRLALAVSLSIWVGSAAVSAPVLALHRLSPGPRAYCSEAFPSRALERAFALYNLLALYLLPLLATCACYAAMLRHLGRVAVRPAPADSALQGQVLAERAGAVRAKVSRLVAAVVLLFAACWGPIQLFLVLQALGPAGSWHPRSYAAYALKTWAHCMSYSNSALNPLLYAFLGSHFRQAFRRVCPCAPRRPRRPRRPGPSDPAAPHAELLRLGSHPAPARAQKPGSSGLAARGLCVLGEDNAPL
Chain of 5-hydroxytryptamine receptor 2A (Homo sapiens) (P28223 whole entry, looked up): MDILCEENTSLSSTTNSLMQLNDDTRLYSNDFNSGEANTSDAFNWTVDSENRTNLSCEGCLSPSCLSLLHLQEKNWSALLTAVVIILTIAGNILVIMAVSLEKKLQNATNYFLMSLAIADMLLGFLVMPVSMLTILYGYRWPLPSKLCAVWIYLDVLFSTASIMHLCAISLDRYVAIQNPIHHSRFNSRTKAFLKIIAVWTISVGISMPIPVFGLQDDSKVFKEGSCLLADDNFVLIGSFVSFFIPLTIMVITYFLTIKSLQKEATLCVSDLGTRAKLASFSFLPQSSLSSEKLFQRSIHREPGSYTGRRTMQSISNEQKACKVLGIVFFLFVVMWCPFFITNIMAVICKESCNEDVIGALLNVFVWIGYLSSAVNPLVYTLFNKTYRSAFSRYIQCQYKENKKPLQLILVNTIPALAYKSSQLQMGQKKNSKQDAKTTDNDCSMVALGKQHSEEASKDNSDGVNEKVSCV

`COC(=O)C1=C(C)NC(C)=C(C(=O)OC(C)C)C1c1cccc2nonc12` (stereo not drawn): the Potency result in assay [1], in assay [2], in assay [3], in [4], in assay [5] and in [6] was “inactive” each time. Also, the Potency entry in assay [7], in assay [8], in assay [9], in [10], in assay [11] and in [12] was “inactive” each time. Further, the Potency entry in [13], in [14] and in [15] was “inactive” throughout.

Turning to `O/N=C/C=N/O`, the Potency entry in assay [1], in [2], in assay [3], in [4], in [5] and in assay [6] was “inactive” in each case. The Potency entry in assay [7], in assay [8], in [16], in assay [10], in assay [12] and in [13] was “inactive” throughout. Besides, the Potency entry in assay [17], in assay [18], in assay [14] and in [15] was “inactive” in each case.

In the case of `NC(Cc1c[nH]c2ccccc12)C(=O)O` (stereo not drawn), the Potency entry in assay [1], in assay [2], in assay [3], in assay [4], in [5] and in assay [6] was “inactive” in each case. Moreover, the Potency result in [7], in assay [8], in [9], in assay [10], in assay [11] and in assay [12] was “inactive” in each case. Moreover, the Potency result in [13], in assay [17] and in assay [14] was “inactive” throughout.

Turning to `CC(CCO)CCCC(C)(C)O` (stereo not drawn), the Potency result in assay [1], in [2], in [3], in assay [4], in assay [5] and in assay [6] was “inactive” in each case. The Potency result in [7], in assay [8], in [16], in assay [9], in assay [11] and in [17] was “inactive” each time. In addition, in assay [15], the Potency result is “inactive”.

In the case of `Cc1ccc2c(c1)CCCN2`, the Potency result in assay [1], in assay [2], in assay [3], in assay [4], in assay [5] and in assay [6] was “inactive” each time. For the same molecule, the Potency entry in assay [7], in assay [8], in assay [16], in [9], in [11] and in assay [17] was “inactive” throughout. Besides, the Potency result in assay [18], in [14] and in [15] was “inactive” in each case.

As to `CC1CC(OC(=O)C(O)c2ccccc2)CC(C)(C)N1C` (stereo not drawn), the Potency result in assay [1], in assay [2], in assay [3], in assay [4], in assay [5] and in assay [6] was “inactive” throughout. Further, the Potency result in assay [7], in [8], in assay [9], in assay [11], in assay [12] and in [13] was “inactive” each time. Moreover, the Potency entry in assay [17], in assay [18], in assay [14] and in assay [15] was “inactive” each time. For the same molecule, the Potency in assay [10] was 0.41 µM (active).

`O=Cc1cc(O)ccc1Br`: the Potency entry in [1], in assay [3], in [4], in assay [5], in assay [6] and in [7] was “inactive” throughout. Further, the Potency entry in [8], in [16], in assay [10], in assay [11], in assay [12] and in assay [13] was “inactive” in each case. Moreover, the Potency entry in [17], in [18], in assay [14] and in assay [15] was “inactive” each time. Besides, the Potency in assay [2] was 49.2 µM (active).
